MITF inh – inhibitors of human MITF; O75030; AlphaScreen MITF homodimerization, bead proximity signal; inhibition, % at 2.6 µM; actives 0.91% (n = 650,000); in the data active = inhibition above about 50%;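 also: 0% = vehicle wells with protein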
Target sequence (O75030 whole entry, looked up): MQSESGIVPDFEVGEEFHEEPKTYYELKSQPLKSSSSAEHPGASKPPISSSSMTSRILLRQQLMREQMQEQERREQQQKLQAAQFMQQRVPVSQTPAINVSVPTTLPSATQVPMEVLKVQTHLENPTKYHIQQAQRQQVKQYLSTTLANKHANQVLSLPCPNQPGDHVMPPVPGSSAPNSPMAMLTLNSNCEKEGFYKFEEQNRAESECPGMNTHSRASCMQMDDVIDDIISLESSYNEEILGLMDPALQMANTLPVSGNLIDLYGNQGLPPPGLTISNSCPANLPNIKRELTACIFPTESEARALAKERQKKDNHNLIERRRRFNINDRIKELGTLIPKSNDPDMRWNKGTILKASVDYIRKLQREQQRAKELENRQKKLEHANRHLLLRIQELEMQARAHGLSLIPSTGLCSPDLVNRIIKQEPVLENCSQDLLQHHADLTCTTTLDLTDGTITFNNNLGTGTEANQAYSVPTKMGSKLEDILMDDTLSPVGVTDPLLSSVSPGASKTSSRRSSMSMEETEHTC
TEAD-YAP inh – TEAD-YAP interaction inhibition; HEK-TIYL cells, TEAD-Gal4/YAP UAS-luciferase luminescence; actives 1.4% (n = 640,000); AID 1259422; inhibition, % at 9.12 µM; in the data active = inhibition above about 32%;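 also: 0% = median of test compound wells and 100% = reference inhibitor wells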
FBW7 act – human FBW7 E3 ligase activation, primary screen; Q969H0; AlphaScreen FBW7–phospho-cyclin E peptide binding, activator screen; normalized activity (activation), % at 26.1 µM; actives 0.13% (n = 650,000); AID 1259310; in the data active = normalized activity above about 1.9%;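 also: purified mutant Fbw7 with reduced substrate affinity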
GPR151 ag – activates the human receptor GPR151; activation, % at 11.2 µM; PathHunter beta-arrestin GPR151 cells, luminescence; actives 1% (n = 650,000); Q8TDV0; AID 1508602; in the data active = activation above about 4.9%;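 also: 0% = median of compound wells and 100% = cells with positive control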
An asterisk follows results filed as active. Shown are actives, neighbours in structure and some others; about 3.5% of the full set was active somewhere.

SMILES	MITF inh	TEAD-YAP inh	FBW7 act	GPR151 ag
O=C(Nc1ccc(F)cc1)c1ccc(F)c([N+](=O)[O-])c1	4.5	59.4*	0.0	-2.4
O=C1CC(c2ccccc2)CC(O)=C1C=NCc1ccccc1Cl (stereo unspecified)	6.7	51.0*	0.1	2.1
COC(=O)c1c(-c2ccc(C(C)(C)C)cc2)csc1N	-2.6	1.9	0.1	-0.9
Cc1noc(C)c1-c1nc(NCCCN2CCCC2=O)c2ncn(-c3ccsc3)c2n1	-2.1	58.8*	-0.1	-1.8
CC(C)(C)c1ccc(-c2nc(-c3ccccc3)no2)cc1	0.0	77.2*	0.1	0.7
Cc1ccc(-c2cc(C(=O)N/N=C/c3cc(Br)ccc3O)n[nH]2)o1	27.0	44.6*	-0.2	2.4
O=C(c1ccn(-c2ccnc(Nc3ccc(N4CCOCC4)cc3)c2)n1)N1CCC(O)CC1	-2.1	60.3*	0.1	0.1
Cc1ccc(C)c(-c2csc(NC(=O)c3ccc(S(=O)(=O)N4CCOCC4)cc3)n2)c1	-7.0	42.4*	0.0	-0.2
COc1ccc(-c2nc(NCCc3ccc(O)cc3)c3ncn(-c4ccsc4)c3n2)cc1	12.4	55.5*	0.0	2.4
O=C1CCC/C(=N\NC(=O)C2COc3ccccc3O2)C1 (stereo unspecified)	9.2	7.6	-0.2	0.0
CC1CCc2c(sc(N3CCCC3=O)c2C#N)C1 (stereo unspecified)	1.0	5.2	0.1	1.0
COc1cc(OC)c(OC)cc1CN(C)C1CCN(C)CC1	25.4	-4.5	-0.1	0.0
CCc1ccc(N2C(=O)NC(=O)/C(=C/c3cc(OC)c(O)c(OC)c3)C2=O)cc1	-12.1	-1.0	-0.1	0.7
COc1ccccc1Nc1nc(-c2cc3ccccc3oc2=O)cs1	12.6	42.6*	0.5	0.0
COc1ccc(S(=O)(=O)N2CCN(c3cc(-n4cccn4)ncn3)CC2)cc1C	-15.3	33.1*	0.1	2.9
O=C(/C=C/Nc1ccccc1O)c1ccco1	5.1	-48.7	-0.3	0.2
CCN1/C(=C/c2ccc3cc(C)ccc3[n+]2C)Sc2ccc3ccsc3c21	23.3	76.5*	-0.5	3.3
Cc1ccc(NC(=O)COc2ccc(C)c(C)c2)c(C)c1	-15.9	-12.9	0.0	-0.2
CCOC(=O)N1CCC(n2c(SCC(=O)Nc3ccc(OC)cc3OC)nc3ccccc3c2=O)CC1	-9.2	11.8	0.0	-1.0
Cc1c(C(=O)O)c(O)cc2c1C(=O)c1c(O)c([C@H]3O[C@H](CO)[C@@H](O)[C@H](O)[C@H]3O)c(O)c(O)c1C2=O	89.5*	0.0	-0.5	-1.5
Cc1nc2cc(NCc3ccccc3O)ccc2n1C	19.2	-25.1	0.0	-1.1
O=C(NCc1ccccc1)C(c1ccccc1)N(Cc1cccs1)C(=O)c1cnccn1 (stereo unspecified)	3.2	34.2*	0.0	-0.5
C=CCn1c(Sc2ccc([N+](=O)[O-])cn2)nnc1-c1ccc(OC)cc1	-6.7	48.0*	0.0	-0.3
CCOC(=O)Cn1c(=N)n(CCN2CCCCC2)c2ccccc21	13.1	-2.6	0.0	-1.0
COc1ccc2nc(NC(=O)c3sc4ncn(CC(=O)N5CCCCC5C)c(=O)c4c3C)sc2c1 (stereo unspecified)	-5.8	6.2	-0.1	0.6
SMILES	MITF inh	TEAD-YAP inh	FBW7 act	GPR151 ag
COC(=O)c1cccc(NC(=O)c2ccc[n+](C)c2)c1	-2.6	-3.1	0.0	-0.2
CNCCCOc1c(C)cc(Cl)cc1Br	24.2	-14.5	-0.4	-1.0
Cc1nn(C)c(Cl)c1CN1CCC(C2(CCC(C)C)NC(=O)NC2=O)CC1 (stereo unspecified)	7.3	8.0	0.4	-0.4
Cc1ccc(/C=C2/SC(N3CCN(C)CC3)=NC2=O)cc1	57.9*	2.9	-0.1	-1.1
CC(=O)N(/N=C1\Sc2ccccc2C1=O)c1ccccc1Cl	9.1	90.9*	-0.3	-2.3
COc1ccc(C2C(C#N)=C(N)Oc3c2sc2ccccc32)cc1[N+](=O)[O-] (stereo unspecified)	15.0	15.4	0.3	-0.3
Cc1ccc(/C=N/NC(=O)CNc2ccccc2C)cc1	-15.3	44.3*	0.0	-1.2
C=Cc1ccc(COc2cc3oc(=O)c4c(c3cc2CCCCCC)CCC4)cc1	10.4	4.6	-0.1	3.0
COc1ccc(/C=C/C(=O)N2CCc3ccccc32)cc1	7.6	74.1*	0.0	-7.0
CCOC(=O)CCCCNCc1ccccc1F	7.1	2.4	0.0	0.8
Cc1cc(C)nc(SCC(=O)N/N=C\c2cccc([N+](=O)[O-])c2)n1	11.2	3.1	0.0	0.0
COc1ccc2cc3c(N)nn(C(=O)c4cccc(F)c4)c3nc2c1	7.9	29.4	0.2	-0.4
CCC(C)c1ccccc1OCCCNCCN (stereo unspecified)	13.4	15.2	0.1	0.9
CS(=O)(=O)c1ccc(-c2ccnc(Nc3ccc(-n4nncc4-c4ccccc4)cc3)n2)cc1	-6.1	25.5	0.1	1.5
C/C(=N/NC(=O)c1cc(O)c(O)c(O)c1)c1ccc(F)cc1	58.6*	4.3	-0.3	-0.5
COc1cc(C(=O)/C=C/Nc2ccccc2C(N)=O)cc(OC)c1OC	6.2	37.8*	0.6	-1.4
Cc1ccc(NC(=S)N(CCCN2CCCCC2)Cc2ccco2)cc1C	4.1	5.1	-0.1	0.5
COc1ccc(-c2cc(C(F)(F)F)nc(S(=O)(=O)CCC(=O)NC(C)C)n2)cc1	3.5	-0.1	0.0	-0.8
COc1cccc(C(=O)NNC(=O)Cc2ccc(-c3ccccc3)cc2)c1	-3.5	62.4*	0.8	0.5
COc1ccc(N2CCN(C3CC(=O)N(c4cc(Cl)cc(Cl)c4)C3=O)CC2)cc1 (stereo unspecified)	6.6	-0.9	-0.2	-0.4
C/C(=C\c1ccco1)CN1CCc2nnc(CNC(=O)CCc3cccnc3)n2CC1	17.8	-1.0	0.1	-1.9
NNC(=O)C(Cc1ccc(O)cc1)NC(=O)C(CO)NC(=O)OCc1ccccc1 (stereo unspecified)	8.7	13.1	2.1*	-0.7
CC(C)Nc1cc(N(C)C)c2noc3c2c1C(=O)c1ccccc1-3	50.7*	10.8	-0.5	0.1
Cc1cc(=O)oc2cc(OCC(O)Cn3c(C)nc4ccccc43)ccc12 (stereo unspecified)	-6.0	50.1*	-0.1	2.9
CCCCS(=O)(=O)C(=C(Nc1ccc(CC)cc1)Nc1ccc(CC)cc1)S(=O)(=O)CCCC	3.5	1.9	0.0	1.5
SMILES	MITF inh	TEAD-YAP inh	FBW7 act	GPR151 ag
CCOC(=O)C(NC(=O)CC)(Nc1sc2c(c1C(=O)OC)CCN(C)C2)C(F)(F)F (stereo unspecified)	-6.2	-10.8	3.4*	-1.5
O=C(Nc1ccc(-c2nc3ncccc3o2)cc1)c1ccc([N+](=O)[O-])o1	-6.1	-22.9	0.0	-0.4
O=C1CCCN1CCCNc1nc(-c2ccc(N3CCOCC3)nc2)nc2c1ncn2-c1ccsc1	-10.4	48.2*	0.1	-1.8
COc1cccc(NC(=O)c2ccc(F)c(S(=O)(=O)N(C)Cc3ccccc3)c2)c1	-6.0	-3.9	0.0	2.3
CSc1ccc(Cc2nnc(NC(=O)c3cc(C)oc3C)o2)cc1	2.4	10.6	-0.1	-0.5
C=CCN1C=C/C(=C\C=C(C#N)C#N)c2ccccc21	68.4*	12.9	-1.8	-1.5
Cc1cccc(C(C#N)c2cc(C)nc3ncnn23)c1 (stereo unspecified)	11.9	15.9	2.1*	-1.9

Screening results deposited in PubChem BioAssay by The Scripps Research Institute Molecular Screening Center.
